PubChem BioAssay
Results with a measured potency or affinity are listed apart. Results filed as inconclusive are left out. The source made the active and inactive calls.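 The calls were made as follows, unless noted: active = a dose-response fit showing signal loss, with half-maximal concentration no higher than twice the top tested dose; inconclusive = flat fit between 30% and 70% signal loss, or poor fit; inactive = the rest.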

Assays:
[1] = fungal growth arrest, C. neoformans – Alamar Blue, cherry-picks, dose response (AID 686998;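 active = falling signal with fitted half-maximal potency no higher than twice the top valid tested dose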)
[2] = C. neoformans lysis by adenylate kinase leakage – AK release luminescence, cherry-picks, dose response (AID 687000;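 active = fitted dose curve reaches 40% lysis signal rise at or below the highest valid concentration tested for that sample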;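 also: luminescent detection of adenylate kinase leaking from lysed yeast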)
[3] = viability loss in HepG2 hepatoma cells – cell-based, cherry-picks, set 2, cytotoxicity control, dose response (AID 687002)
[4] = viability loss in HeLa cells – cell-based, ATP luminescence, cherry-pick samples, cytotoxicity control, dose response (AID 687004;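 active = a fitted half-maximal concentration no higher than twice the top valid tested dose, with signal falling as cells die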)

Measured: outcome

C[C@@H]1CCCCO[C@@H](CN(C)Cc2ccncc2)[C@@H](C)CN([C@@H](C)CO)C(=O)c2cc(NC(=O)c3ccncc3)ccc2O1
inactive: all assays above

Cc1ccc(C)c(NC(=O)C2(C)CCCN2C(=O)C(C)C)c1 (stereo unspecified)
inactive: all assays above

C[C@H]1CN([C@@H](C)CO)C(=O)c2cccc(NS(C)(=O)=O)c2O[C@H]1CN(C)C(=O)Nc1ccc2c(c1)OCO2
inactive: all assays above

C[C@H](CO)N1C[C@H](C)[C@@H](CN(C)Cc2ccncc2)OCCCC[C@H](C)Oc2ccc(NC(=O)NC3CCCCC3)cc2C1=O
inactive: all assays above

C[C@@H]1CN([C@H](C)CO)C(=O)c2cc(-c3cccc(F)c3)cnc2O[C@H]1CN(C)Cc1ccccc1
inactive: all assays above

Cc1noc(C)c1NC(=O)Nc1ccc2c(c1)C(=O)N(C)[C@H]1CC[C@H](CC(=O)N[C@H]3CCN(Cc4ccccc4)C3)O[C@H]1CO2
inactive: all assays above

CCCNC(=O)N1[C@H](CO)[C@@H](c2ccc(C3=CCCC3)cc2)[C@@H]1CN(C)C(C)=O
inactive: all assays above

CCC(=O)N[C@H]1C=C[C@@H](CC(=O)OC)O[C@@H]1CO
inactive: all assays above

CO[C@H]1CN(C)C(=O)c2cc(NC(=O)C3CCOCC3)ccc2OC[C@@H](C)NC[C@H]1C
inactive: all assays above

COCC#Cc1cnc2c(c1)C(=O)N([C@@H](C)CO)C[C@@H](C)[C@@H](CN(C)C(=O)C1CC1)O2
inactive: all assays above

Cc1ccccc1-n1ncc2c(SCC(=O)NC3CCCC3)ncnc21
inactive: all assays above

C[C@H]1CN([C@@H](C)CO)C(=O)c2cc(-c3cncnc3)cnc2O[C@H]1CN(C)C(=O)c1ccccc1F
inactive: all assays above

C/C=C/c1cnc2c(c1)C(=O)N([C@H](C)CO)C[C@@H](C)[C@@H](CN(C)C(=O)C1CCCCC1)O2
inactive: all assays above

C[C@H](NC(=O)C[C@@H]1CC[C@@H]2[C@H](COC[C@@H](O)CN2C(=O)Nc2cccc(F)c2)O1)c1ccccc1
inactive: all assays above

O=C(c1cccc(F)c1)N1C[C@@H]2[C@H](c3ccccc31)[C@H](CO)N2Cc1cocn1
inactive: all assays above

CC(C)NC(=O)Nc1cccc2c1O[C@@H](CN(C)C(=O)Nc1ccccc1)[C@@H](C)CN([C@@H](C)CO)C2=O
inactive: all assays above

Cc1cccc(C)c1NC(=O)CN1CCCC1
inactive: all assays above

C[C@@H]1CCCCO[C@@H](CN(C)Cc2ccc(C(F)(F)F)cc2)[C@@H](C)CN([C@@H](C)CO)C(=O)c2cc(NS(=O)(=O)c3cn(C)cn3)ccc2O1
inactive: all assays above

CN(C)C(=O)c1ccc(-c2ccc([C@H]3[C@H]4CN(CCC(F)(F)F)CCCCN4[C@H]3CO)cc2)cc1
inactive: all assays above

CCCNC(=O)C[C@H]1C[C@H]2c3cc(NC(=O)Nc4ccc(OC)cc4)ccc3O[C@H]2[C@@H](CO)O1
inactive: all assays above

C[C@@H]1CN([C@@H](C)CO)C(=O)c2cc(/C=C/c3ccccc3)cnc2O[C@@H]1CN(C)S(C)(=O)=O
inactive: all assays above

CC(C)NC(=O)N(C)C[C@@H]1OCCCC[C@@H](C)Oc2ccc(NC(=O)c3ccccc3)cc2C(=O)N([C@H](C)CO)C[C@@H]1C
inactive: all assays above

N#Cc1ccc(C23CC4(C2)[C@H](CN(Cc2ccc(-c5ccccc5)cc2)[C@@H]4c2ccccc2)C3c2ccc(C(F)(F)F)cc2)cc1 (stereo partly specified)
inactive: all assays above

O=C(C[C@@H]1CC[C@H]2[C@@H](COC[C@H](O)CN2Cc2cccc(C(F)(F)F)c2)O1)NCc1ccccc1
inactive: all assays above

CCCC#Cc1cnc2c(c1)C(=O)N([C@@H](C)CO)C[C@H](C)[C@H](CN(C)C(=O)Nc1cccc(F)c1)O2
inactive: all assays above

Cc1ccc(S(=O)(=O)N(C)C[C@@H]2Oc3ccc(NS(=O)(=O)c4ccc(Cl)cc4)cc3CC(=O)N([C@@H](C)CO)C[C@@H]2C)cc1
inactive: all assays above

Cc1ccc(S(=O)(=O)N2C[C@@H](O)COC[C@@H]3O[C@H](CC(=O)NCc4ccc5c(c4)OCO5)CC[C@H]32)cc1
inactive: all assays above

Cc1ccc(S(=O)(=O)N2C[C@@H](O)COC[C@H]3O[C@H](CC(=O)NCc4ccc5c(c4)OCO5)CC[C@@H]32)cc1
inactive: all assays above

C[C@H]1CN([C@@H](C)CO)C(=O)c2cc(C#Cc3ccccn3)cnc2O[C@H]1CN(C)Cc1ccncc1
inactive: all assays above

CCCC(=O)N1CCCC1(C)C(=O)Nc1cc(C)ccc1C (stereo unspecified)
inactive: all assays above

CO[C@H](CN(C)Cc1cc(F)ccc1F)[C@@H](C)CN([C@@H](C)CO)S(=O)(=O)c1ccc(F)cc1
inactive: all assays above

C[C@@H]1CN([C@@H](C)CO)C(=O)Cc2cc(NC(=O)Nc3cccc4ccccc34)ccc2O[C@@H]1CN(C)Cc1ccc(C(=O)O)cc1
inactive: all assays above

Cc1noc(C)c1S(=O)(=O)Nc1ccc2c(c1)C(=O)N([C@H](C)CO)C[C@@H](C)[C@H](CN(C)Cc1ccccc1)OCCCC[C@H](C)O2
inactive: all assays above

C/C=C/c1ccc([C@@H]2[C@@H](CNC(=O)c3ccccc3)N(C(C)=O)[C@H]2CO)cc1
inactive: all assays above

Cc1ccc(NC(=O)C2(C)CCN2C(=O)C2CCCCC2)cc1C (stereo unspecified)
inactive: all assays above

COCC(=O)N(C)C[C@@H]1Oc2ncc(C#CCC3CCCC3)cc2C(=O)N([C@H](C)CO)C[C@H]1C
inactive: all assays above

Cc1noc(C)c1NC(=O)Nc1cccc2c1O[C@H](CN(C)S(=O)(=O)c1cn(C)cn1)[C@H](C)CN([C@H](C)CO)C2=O
inactive: all assays above

CC(C)NC(=O)Nc1cccc2c1O[C@H](CN(C)C)[C@H](C)CN([C@H](C)CO)C2=O
inactive: all assays above

O=C(NCC[C@H]1CC[C@H](NS(=O)(=O)c2ccc(F)cc2)[C@@H](CO)O1)c1ccc2c(c1)OCO2
inactive: all assays above

CCCN1C[C@@H](C)[C@H](OC)CN(C)C(=O)c2ccc(NC(=O)c3cccc(F)c3)cc2OC[C@@H]1C
inactive: all assays above

CC(=O)N1[C@@H]2CN(S(=O)(=O)c3ccccc3F)c3ccccc3[C@@H]2[C@@H]1CO
inactive: all assays above

Cc1noc(C)c1NC(=O)N(C)C[C@@H]1Oc2ccc(NC(=O)NC(C)C)cc2CC(=O)N([C@H](C)CO)C[C@H]1C
inactive: all assays above

COc1ccccc1NC(=O)N[C@@H]1CC[C@@H](CCn2cc(C3(O)CCCC3)nn2)O[C@H]1CO
inactive: all assays above

Cc1cccc(C)c1NC(=O)CNC(=O)C(C)N1CCCCC1 (stereo unspecified)
inactive: all assays above

CCC(C)(C(=O)NC1CCCCC1)N(C(=O)C1CCC(=O)N1)c1ccccc1 (stereo unspecified)
inactive: all assays above

O=C(C[C@H]1C[C@@H]2c3cc(NC(=O)CC4CC4)ccc3O[C@@H]2[C@@H](CO)O1)NCc1cccc(F)c1
inactive: all assays above

Cc1noc(C)c1NC(=O)Nc1ccc2c(c1)C(=O)N([C@H](C)CO)C[C@H](C)[C@H](CN(C)CC1CCCCC1)O2
inactive: all assays above

C[C@H]1CN([C@@H](C)CO)C(=O)c2cc(NS(=O)(=O)c3ccc(F)cc3)ccc2O[C@@H]1CN(C)S(=O)(=O)c1ccccc1
inactive: all assays above

CCC(=O)N1[C@H](C(=O)Nc2ccccc2)[C@@H](CO)[C@@H]2Cn3c(ccc(-c4ccncc4)c3=O)[C@@H]21
inactive: all assays above
